# Screening results as filed in PubChem.
# BLM inh = qHTS Assay for Inhibitors of Bloom's syndrome helicase (BLM); actives 0.2% (n = 350,000); RecQ-like DNA helicase BLM (Homo sapiens), P54132; Potency, µM (titrated, usually from 56.1 µM), for inactives: top-dose activity change, negative = inhibition, usual class: inhibitors; recombinant BLM DNA unwinding, fluorescence dequenching;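 also: plate controls were vehicle for no effect and no enzyme for full effect; nearly all actives have a fitted effect of over 35% in size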
# JMJD2E inh = qHTS Assay for Inhibitors of Human Jumonji Domain Containing 2E (JMJD2E) | JMJD2E catalytic domain, FDH-coupled NADH fluorescence (FDH is formaldehyde dehydrogenase) | Potency, µM (doses to about 57.1 µM), for the others: at the top dose activity change, negative = inhibition, actives largely listed as inhibitors | actives 1.6% (n = 230,000) | AID 2147, 2009; active = well fitted inhibition curve with a large enough effect, not every such curve was filed as active; inconclusive = small, poorly fitted or top-dose-only effect, or another doubt; inactive = no such curve, though single readings can be large or run the other way;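 also: 0% = wells with enzyme and -100% = buffer wells without enzyme; nearly all actives have a fitted effect of over 50% in size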
# L3MBTL1 block = qHTS Assay for the Inhibitors of L3MBTL1 | AlphaScreen L3MBTL1–H3K9me1 peptide binding | actives 0.66% (n = 230,000) | Potency, µM (doses to about 57.1 µM), for the others: top-dose activity, negative = inhibition, hits mostly inhibitors; also: nearly all actives have a fitted effect of over 60% in size
# Target sequence (Q9Y468 whole entry, looked up): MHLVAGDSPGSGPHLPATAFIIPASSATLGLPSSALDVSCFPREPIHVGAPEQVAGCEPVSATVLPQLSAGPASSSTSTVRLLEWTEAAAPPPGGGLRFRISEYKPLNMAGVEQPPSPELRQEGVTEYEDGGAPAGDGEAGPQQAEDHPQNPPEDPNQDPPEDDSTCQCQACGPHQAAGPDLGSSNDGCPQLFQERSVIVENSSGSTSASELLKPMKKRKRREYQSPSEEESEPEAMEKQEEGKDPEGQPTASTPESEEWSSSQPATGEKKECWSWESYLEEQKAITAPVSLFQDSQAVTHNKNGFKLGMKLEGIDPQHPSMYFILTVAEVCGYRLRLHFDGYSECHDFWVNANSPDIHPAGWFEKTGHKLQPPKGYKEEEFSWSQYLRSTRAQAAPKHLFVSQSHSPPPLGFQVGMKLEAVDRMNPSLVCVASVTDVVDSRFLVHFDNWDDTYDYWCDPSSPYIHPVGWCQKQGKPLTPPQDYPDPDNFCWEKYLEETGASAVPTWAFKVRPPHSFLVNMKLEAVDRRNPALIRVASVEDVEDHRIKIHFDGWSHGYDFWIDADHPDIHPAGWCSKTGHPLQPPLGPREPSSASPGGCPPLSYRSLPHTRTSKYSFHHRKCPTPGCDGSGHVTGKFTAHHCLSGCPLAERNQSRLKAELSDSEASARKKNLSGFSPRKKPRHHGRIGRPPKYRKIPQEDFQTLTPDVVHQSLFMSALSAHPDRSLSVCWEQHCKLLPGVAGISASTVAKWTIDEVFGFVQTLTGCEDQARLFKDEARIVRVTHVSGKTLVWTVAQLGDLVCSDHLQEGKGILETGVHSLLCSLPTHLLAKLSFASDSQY
#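 First, the protein-peptide complex forms for 30 min at room temperature (L3MBTL1 50 nM, biotinylated H3K9me1 peptide 75 nM). Next, compounds are pin-transferred and incubated 30 min. Finally, AlphaScreen beads are added and read after 30 min.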
# APE1 inh = qHTS Assay for Inhibitors of the Human Apurinic/apyrimidinic Endonuclease 1 (APE1) | Potency, µM (doses to about 65.8 µM), for the others: at the highest dose activity change, negative = inhibition, actives largely listed as inhibitors | actives 0.35% (n = 350,000) | recombinant APE1, TAMRA/BHQ-2 abasic DNA cleavage fluorescence | DNA repair nuclease/redox regulator APEX1 (Homo sapiens), P27695 | AID 2517, 2012;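 also: plate controls were vehicle for no effect and reference inhibitor for full effect; nearly all actives have a fitted effect of over 55% in size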
#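 Activity was derived from the fluorescence gain between first and third kinetic reads (60 s intervals, ex 525/em 598 nm) after 50 nM THF-abasic TAMRA/BHQ-2 duplex was added to 0.75 nM APE1 preincubated 15 min with compound.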
# TDP1 block = qHTS Assay for Inhibitors of Tyrosyl-DNA Phosphodiesterase (TDP1); Tyrosyl-DNA phosphodiesterase 1 (Homo sapiens), Q9NUW8; recombinant TDP1, AlphaScreen DNA substrate cleavage; Potency, µM (series often up to 130 µM), without a hit: at the highest dose activity change, negative = inhibition, hits mostly inhibitors; actives 0.28% (n = 350,000); also: nearly all actives have a fitted effect of over 40% in size
#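 Tdp1 1 nM final; 15 min RT w/ cpd; substrate 15 nM, 5 min; beads 10 ug/ml, 10 min; AlphaScreen read. Neg ctrl: no enzyme.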
# RECQ1 helicase = qHTS Assay for Inhibitors of RecQ-Like Dna Helicase 1 (RECQ1). Potency, µM (series often up to 57.3 µM), for inactives: at the highest dose activity, negative = inhibition, actives largely listed as inhibitors. AID 2549, 2010. actives 0.54% (n = 240,000). ATP-dependent DNA helicase Q1 (Homo sapiens), P46063. RECQ1 DNA unwinding, red fluorescence kinetic read;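 also: plate controls were vehicle for no effect and no enzyme for full effect; nearly all actives have a fitted effect of over 30% in size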
#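 50 nM RECQ1T1 preincubated 15 min with compound in Tris pH 8.0 buffer with MgCl2, DTT, Tween-20 and 2.5 ug/ml poly(dI-dC); started with 200 nM TAMRA/BHQ-2 forked duplex and 2 mM ATP. Unwinding read as fluorescence (525/598 nm), two reads 2 h apart.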
# Numbers without * were called inactive; i = inactive; ? = inconclusive; nt = no result given; ! = repeats disagree; [ ] = another dose, or the depositor's remark. Shown is part of a subset that was picked to be rich in hits. Unless noted, calls follow the shape of the dose curve; as a rule, active = well fitted curve in the direction sought with a large enough effect; inconclusive = small, poorly fitted or top-dose-only effect, or another doubt; inactive = no such curve, though single readings can be large; an effect the other way counts as inactive or inconclusive. Unless noted, % is scaled to controls: 0 for no effect and ±100 for the full control effect; potency is read from the fitted curve at half-maximal effect.
SMILES,BLM inh,JMJD2E inh,L3MBTL1 block,APE1 inh,TDP1 block,RECQ1 helicase
COc1ccc(-n2nnnc2C2CCN(S(=O)(=O)c3ccc(C)cc3)CC2)cc1,-3%,nt,nt,nt,2%,nt
Nc1ccc(S(=O)(=O)N2CCCN(S(=O)(=O)c3ccc4c(c3)OCCO4)CC2)cc1,nt,nt,nt,nt,1%,nt
O=C(c1ccco1)N1CCc2[nH]nc(-c3ccccc3)c2C1,-1%,nt,nt,-44%,1%,nt
Cc1ccc(NC(=O)c2c(C)oc3ccc(O)c(CN4CCCCCC4)c23)c(C)c1,6%,nt,nt,nt,6%,nt
CN(C)c1ccc(-c2nc3ccccn3c2Nc2ccc3c(c2)OCCO3)cc1,-3%,nt,nt,nt,12%,nt
COc1ccccc1-c1ccc(/C=C2/C=C(CC(C)C)OC2=O)o1,-4%,?,?,17%,9%,?
CCc1ccccc1-n1c(-c2ccncc2)n[nH]c1=S,5%,4%,22%,32µM*,0%,4%
COc1cc([N+](=O)[O-])cc(/C=N/NC(=O)C(C)Nc2ccccc2C)c1O (stereo not given),-3%,?,-5%,2%,11%,-6%
CCC[C@@H]1C[C@@]1(CCC)C(NP(=O)(c1ccccc1)c1ccccc1)c1ccc(Cl)cc1 (stereo not given in full),-11%,25µM*,nt,-5%,nt,i
CO/N=C(/C(=O)N[C@@H]1C(=O)N2C(C(=O)O)=CCS[C@H]12)c1csc(N)n1,-6%,nt,nt,nt,nt,nt
Nc1cc(C(=O)O)c(O)c(S(=O)(=O)O)c1,nt,nt,nt,28µM*,nt,-4%
Oc1ccc(-c2nc(-c3ccc(O)c(O)c3)cs2)cc1,-13%,28µM*,-28%,?,6%,?
Cc1cc(C)n(-c2nc(N(c3ccccc3)c3ccccc3)nc(-n3nc(C)cc3C)n2)n1,0%,-1%,4µM*,5%,5%,i
Cc1cc(Nc2ccccc2)c2c([N+](=O)[O-])ccc(C)c2n1,-13%,-3%,16µM*,6%,4%,-2%
OCc1ccc(O)c2ncccc12,-8%,16µM*,18µM*,2%,7%,-10%
O=C1c2ccccc2C(=O)c2c(O)c(O)cc(O)c21,53%,22µM*,?,19µM*,?,6.3µM*
CCc1ccccc1NC(=O)Cn1nc(C)c2nn(-c3ccc(Cl)cc3)c(C)c2c1=O,-1%,nt,nt,nt,5%,nt
O=C(NC1CC1)C1=C[C@@H](c2c[nH]c3ccccc23)C[C@@H](OCc2ccc(CO)cc2)O1,-3%,25µM*,nt,0%,6%,29%
CC(=O)c1cc(-c2ccc(F)cc2)n(CC(=O)NC2CCC(C)CC2)c1C (stereo not given),1%,nt,nt,nt,3%,nt
CCc1oc(C(=O)O)cc1CN(CC)CC,-3%,7%,nt,6%,4%,1%
Oc1ccc(CNc2ccccc2F)c2cccnc12,0%,7.9µM*,8.9µM*,58%,8%,i
Cc1ncc(CO)c(/C=N/NC(=S)Nc2cccc(Cl)c2)c1O,-13%,?,14µM*,-1%,3%,6%
COc1cccc(N2CCN(C(=O)c3ccc(CS(=O)c4cccc(Cl)c4)o3)CC2)c1 (stereo not given),1%,nt,nt,nt,5%,nt
CCc1ccccc1NC(=O)CN1CCN(C(=O)c2ccc(OCc3cn4ccccc4n3)cc2)CC1,nt,nt,2%,9%,-5%,nt
Cc1cc(C)n2nc(SCC(=O)Nc3cc(Cl)ccc3C)nc2n1,-1%,nt,nt,nt,-2%,nt
SMILES,BLM inh,JMJD2E inh,L3MBTL1 block,APE1 inh,TDP1 block,RECQ1 helicase
O=c1c(S(=O)(=O)c2cccc(Cl)c2)cn(Cc2ccccc2)c2cc(N3CCCCC3)c(F)cc12,-4%,nt,nt,nt,-4%,nt
O=C(CNC1CCCCCC1)Nc1ccc(N2CCCC2)cc1,-1%,-6%,-22%,0%,1%,-2%
CC(C)c1ccc(OCc2ccc(C(=O)O)o2)cc1,-1%,7.9µM*,nt,?,-10%,18%
C/C=C/C(=O)OCC(=O)Nc1cccc(S(=O)(=O)NC2=NCCCCC2)c1,-2%,10%,1%,0%,-2%,0%
CCOC(=O)c1sc(NC(=O)c2cc3nc(-c4ccccc4)cc(C(F)(F)F)n3n2)c(C(=O)OCC)c1C,1%,nt,nt,nt,2%,nt
Cc1oc2ccc(O)c(CN3CCCCCC3)c2c1C(=O)Nc1cccc(C(F)(F)F)c1,-1%,nt,nt,nt,1%,nt
C[C@]12CC[C@@H]3c4ccc(O)cc4CC[C@H]3[C@@H]1CC[C@@H]2O,-7%,-2%,-1%,2%,3%,32µM*!
Cc1nc(C/C(=N\Nc2ccccc2)c2ccc(O)cc2O)cs1,-7%,14µM*,?,-4%,10%,-2%
O=C1OC(c2ccccc2)=N/C1=C\C=C\c1ccco1,-4%,-13%,?,?,45µM*,?
COc1cccc(/C=N/NC(=O)c2cc(-c3cccn3C)n[nH]2)c1O,-18%,16µM*,-24%,-4%,11%,i
CCOc1ccc(CC2NCCc3cc(OCC)c(OCC)cc32)cc1OCC (stereo not given),-8%,35µM*,-9%,4%,-5%,i
COc1cc([N+](=O)[O-])cc(/C=N/NC(=O)c2ccc(C)nc2)c1O,-20%,14µM*,?,0%,-7%,-1%
COc1cc(-c2cc(=O)c3c(O)c(OC)c(OC)c(OC)c3o2)cc(OC)c1OC,-16%,-23%,nt,-5%,5%,-12%
O=[N+]([O-])c1cc(Cl)cc(/C=N/NC(=S)Nc2ccc(S(=O)(=O)N3CCOCC3)cc2)c1O,-11%,25µM*,3.5µM*,-7%,12%,-10%
COc1ccc(C(=O)O)nc1C,0%,14µM*,52%,-2%,4%,-13%
Brc1ccc(N/N=C(/N=Nc2nn[nH]n2)c2ccccc2)cc1,2%,25µM*,?,-2%,11%,-6%
NS(=O)(=O)c1ccc(N=Nc2c[nH]c(=O)c(O)c2)cc1,-15%,32µM*,?,?,-6%,-18%
Cc1ccc(N2NC(=O)/C(=C/c3ccc(-c4ccc(Cl)c(C(=O)O)c4)o3)C2=O)cc1C,-4%,-4%,-25%,-10%,nt,i
CCOC(=O)N1CCN(C(=O)CSCC(=O)Nc2nc(-c3ccc(OC)cc3)cs2)CC1,-7%,-4%,3%,9%,9%,-6%
CCCCn1c(C)cc2c(c1=O)C1O[C@](c3ccsc3)(Cc3cc(OC)c(OC)cc31)O2,-11%[12.4 µM],nt,nt,3.9µM*,nt,nt
